Results as given in the supplement of paper PMC10849652.
About 7,900 targets were measured; listed, in parts, are those with a hit and a random draw of the rest. About 0.6% of all pairs of compound and target were hits.

Key:
Test in all cases: log2 fold change, soluble protein after heating vs DMSO (PISA); higher = thermal stabilisation; K562 cells, 10 uM, 30 min; active = over 0.2 and 3.5 SD of the protein, either way, in both replicates (recomputed)
erlotinib = compound: C#Cc1cccc(Nc2ncnc3cc(OCCOC)c(OCCOC)cc23)c1 [erlotinib]
Outline: (§1)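 Soluble protein was quantified by TMTpro 16plex LC-MS/MS after channel sums were equalised. It was obtained as the supernatant after 21,000xg for 90 min from pooled aliquots of K562 cells (2×10^6 cells/mL, 10 μM compound, 30 min) heated for 3 min across 48°C-58°C and extracted in PBS with 0.5% NP-40 at 4°C. Thermal stability values are relative to control samples and come from duplicates. They are given as log2 fold changes.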

[1] = compound: C/C(=N\NC(=O)C1=CC(=CC=C1)S(=O)(=O)N2CCOCC2)/C3=C(C=CC(=C3)Cl)O
Outline: as §1

[2] = compound: C1=CC(=C(C=C1Cl)C2=NC3=NC=CN=C3C(=N2)NC4=CC=NC=C4)F
Outline: as §1

[3] = compound: C1=CC(=CC=C1C2=NC3=C(N2)C=C(C=C3)C(=O)N)OC4=CC=C(C=C4)Cl
Outline: as §1

[4] = compound: C1=CC2=C(C=CC(=C2)/C=C\3/C(=O)NC(=NCC4=CC=CS4)S3)N=C1
Outline: as §1

[5] = compound: C1=CC2=NC=CN=C2C=C1/C=C/3\C(=O)NC(=O)S3
Outline: as §1

[6] = compound: C1=CC=C(C=C1)C2=NC(=C(N2)C3=CC=NC=C3)C4=CC(=C(C=C4)Cl)O
Outline: as §1

[7] = compound: C1=CC=C2C(=C1)C3=NNC4=CC=CC(=C43)C2=O
Outline: as §1

[8] = compound: C1CCN(C1)C(=O)NC2=CC=CC(=C2)NC3=NC=C(C(=N3)NCCC4=CN=CN4)Br
Outline: as §1

[9] = compound: C1CN(CCC1(CC2=CC=C(C=C2)Cl)N)C3=NC=NC4=C3C=CN4
Outline: as §1

IRAK-1-4 Inhibitor I = compound: C1COCCN1CCN2C3=CC=CC=C3N=C2NC(=O)C4=CC(=CC=C4)[N+](=O)[O-] [IRAK-1-4 Inhibitor I]
Outline: as §1

ibrutinib = compound: C=CC(=O)N1CCC[C@@H](n2nc(-c3ccc(Oc4ccccc4)cc3)c3c(N)ncnc32)C1 [ibrutinib]
Outline: as §1

[10] = compound: CC(=O)c1cnc2ccc(-c3cc(Cl)c(O)c(Cl)c3)nc2c1N[C@H]1CC[C@H](CN(C)C)CC1
Outline: as §1

ralimetinib = compound: CC(C)(C)Cn1c(N)nc2ccc(-c3[nH]c(C(C)(C)C)nc3-c3ccc(F)cc3)nc21 [ralimetinib]
Outline: as §1

[11] = compound: CC(C)(O)CC(=O)NCCn1ccc2ncnc(Nc3ccc(Oc4cccc(C(F)(F)F)c4)c(Cl)c3)c21
Outline: as §1

[12] = compound: CC(C)C1=C2N=C(C=C(N2N=C1)NCC3=CC=CC=C3)NCCCCCCN
Outline: as §1

[13] = compound: CC(C)C[C@@H](C=O)NC(=O)[C@H](CC(C)C)NC(=O)[C@H](CC(C)C)NC(=O)OCc1ccccc1
Outline: as §1

pinometostat = compound: CC(C)N(C[C@H]1O[C@@H](n2cnc3c(N)ncnc32)[C@H](O)[C@@H]1O)[C@H]1C[C@@H](CCc2nc3cc(C(C)(C)C)ccc3[nH]2)C1 [pinometostat]
Outline: as §1

[14] = compound: CC1=C(C(CC(=O)N1)C2=CC=C(C=C2)C(F)(F)F)C(=O)NC3=C(C=C4C(=C3)C=NN4)F
Outline: as §1

[15] = compound: CC1=C(C2=C(C=C1)C(=O)C3=CC=CC=C3N2CCCN)C
Outline: as §1

Measured: log2 fold change

ME2 (UniProt P23368)
inactive: erlotinib -0.017 | [1] -0.017 | [2] 0.01 | [3] -0.078 | [4] 0.036 | [5] -0.024 | [6] 0.055 | [7] -0.061 | [8] 0.008 | [9] 0.081 | IRAK-1-4 Inhibitor I 0.009 | ibrutinib -0.039 | [10] 0.213 | ralimetinib -0.003 | [11] 0.036 | [12] 0.152 | [13] 0.025 | pinometostat -0.021 | [14] -0.048 | [15] -0.042

MAP2K7 isoform 4 (UniProt O14733)
UniProt O14733, sequence (O14733 whole entry, looked up): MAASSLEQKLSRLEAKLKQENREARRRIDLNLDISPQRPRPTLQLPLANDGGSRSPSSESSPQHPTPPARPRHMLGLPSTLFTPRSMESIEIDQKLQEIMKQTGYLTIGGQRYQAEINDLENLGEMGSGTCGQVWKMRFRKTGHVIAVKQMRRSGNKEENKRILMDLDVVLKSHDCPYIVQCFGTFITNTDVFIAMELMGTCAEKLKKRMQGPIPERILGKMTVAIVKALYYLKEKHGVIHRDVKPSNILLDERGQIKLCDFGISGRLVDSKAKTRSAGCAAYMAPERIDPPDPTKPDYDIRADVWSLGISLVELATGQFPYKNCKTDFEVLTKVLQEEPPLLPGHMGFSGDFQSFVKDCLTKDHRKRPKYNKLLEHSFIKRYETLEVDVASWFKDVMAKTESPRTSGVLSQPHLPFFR
inactive: erlotinib 0.021 | [1] -0.005 | [2] 0.061 | [3] 0.017 | [4] 0.01 | [5] 0.017 | [6] -0.009 | [7] -0.032 | [8] -0.012 | [9] 0.023 | IRAK-1-4 Inhibitor I 0.013 | [10] 0.175 | ralimetinib -0.043 | [11] -0.013 | [12] -0.025 | [13] 0.051 | pinometostat 0.022 | [14] 0.033 | [15] 0.032
active: ibrutinib -0.301

IWS1 (UniProt Q96ST2)
active: [10] 0.492 | [15] -0.301
inactive: erlotinib 0.029 | [1] 0.029 | [2] 0.091 | [3] 0 | [4] -0.033 | [5] 0.022 | [6] -0.013 | [7] -0.077 | [8] -0.067 | [9] -0.033 | IRAK-1-4 Inhibitor I -0.026 | ibrutinib -0.027 | ralimetinib -0.04 | [11] -0.09 | [12] 0.166 | [13] -0.04 | pinometostat 0.014 | [14] -0.044

MED12 isoform 2 (UniProt Q93074)
inactive: erlotinib 0.022 | [1] 0.04 | [2] -0.031 | [3] 0.188 | [4] 0.101 | [5] 0.121 | [6] 0.012 | [7] -0.361 | [8] 0.193 | [9] -0.11 | IRAK-1-4 Inhibitor I -0.057 | ibrutinib -0.098 | ralimetinib -0.05 | [11] -0.024 | [12] -0.291 | [13] -0.005 | pinometostat 0.251 | [14] -0.053 | [15] -0.04
active: [10] -0.747

IK (UniProt Q13123)
inactive: erlotinib 0.049 | [1] 0 | [2] -0.069 | [3] 0 | [4] 0.055 | [5] -0.022 | [6] -0.016 | [7] -0.11 | [8] -0.004 | [9] -0.065 | IRAK-1-4 Inhibitor I -0.139 | ibrutinib -0.067 | [10] -0.06 | ralimetinib -0.007 | [11] 0.054 | [12] 0.031 | [13] 0.239 | pinometostat 0.038 | [14] 0.022 | [15] 0.148

INTS7 (UniProt Q9NVH2)
inactive: erlotinib 0.39 | [1] 0.067 | [2] -0.016 | [3] 0.046 | [4] -0.175 | [5] 0.036 | [6] -0.081 | [7] 0.022 | [8] -0.091 | [9] -0.009 | IRAK-1-4 Inhibitor I 0.021 | ibrutinib -0.104 | [10] 0.029 | ralimetinib 0.028 | [11] -0.085 | [12] -0.146 | [13] 0.077 | pinometostat -0.136 | [14] -0.07 | [15] 0.048

MICU2 (UniProt Q8IYU8)
UniProt Q8IYU8, sequence (Q8IYU8 whole entry, looked up): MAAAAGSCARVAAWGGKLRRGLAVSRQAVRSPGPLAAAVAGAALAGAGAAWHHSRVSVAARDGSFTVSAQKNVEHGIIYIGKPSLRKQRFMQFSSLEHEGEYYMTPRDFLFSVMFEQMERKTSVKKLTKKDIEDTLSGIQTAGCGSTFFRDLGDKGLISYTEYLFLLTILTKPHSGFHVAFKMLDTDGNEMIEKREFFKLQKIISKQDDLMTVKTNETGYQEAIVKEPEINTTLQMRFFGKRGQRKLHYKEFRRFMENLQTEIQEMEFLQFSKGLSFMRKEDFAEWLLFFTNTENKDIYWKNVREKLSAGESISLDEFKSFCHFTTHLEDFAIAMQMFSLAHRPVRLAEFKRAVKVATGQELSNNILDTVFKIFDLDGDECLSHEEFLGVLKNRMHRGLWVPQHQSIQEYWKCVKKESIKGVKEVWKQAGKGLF
inactive: erlotinib -0.013 | [1] -0.013 | [2] -0.06 | [3] -0.002 | [4] -0.038 | [5] -0.015 | [6] 0.103 | [7] 0.018 | [8] 0.045 | [9] -0.042 | IRAK-1-4 Inhibitor I -0.039 | ibrutinib -0.001 | [10] -0.026 | ralimetinib -0.05 | [11] -0.12 | [12] -0.292 | [13] 0.128 | pinometostat 0.211 | [14] 0.072 | [15] 0.136

LMNB1 (UniProt P20700)
UniProt P20700, sequence (P20700 whole entry, looked up): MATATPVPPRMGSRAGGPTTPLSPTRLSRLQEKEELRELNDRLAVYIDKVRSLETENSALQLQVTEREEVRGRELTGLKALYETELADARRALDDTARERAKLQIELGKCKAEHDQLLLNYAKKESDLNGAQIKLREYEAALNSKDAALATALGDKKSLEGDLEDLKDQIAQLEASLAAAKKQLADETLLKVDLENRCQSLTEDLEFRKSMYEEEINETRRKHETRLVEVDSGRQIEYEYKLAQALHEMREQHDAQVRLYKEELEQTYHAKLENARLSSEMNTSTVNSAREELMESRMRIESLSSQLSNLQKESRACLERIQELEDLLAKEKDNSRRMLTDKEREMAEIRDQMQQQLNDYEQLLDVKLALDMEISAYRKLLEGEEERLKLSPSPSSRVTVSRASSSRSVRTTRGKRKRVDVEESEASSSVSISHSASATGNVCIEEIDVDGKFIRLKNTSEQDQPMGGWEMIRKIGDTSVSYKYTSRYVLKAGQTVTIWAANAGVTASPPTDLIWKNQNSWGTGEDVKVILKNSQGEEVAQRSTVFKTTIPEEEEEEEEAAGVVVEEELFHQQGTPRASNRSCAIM
inactive: erlotinib -0.06 | [1] 0.071 | [2] 0.001 | [3] 0.029 | [4] -0.073 | [5] 0.064 | [6] -0.07 | [7] -0.151 | [8] -0.079 | [9] 0.001 | IRAK-1-4 Inhibitor I -0.004 | ibrutinib -0.03 | [10] -0.22 | ralimetinib 0.015 | [11] 0.091 | [12] -0.048 | [13] 0.031 | pinometostat 0.011 | [14] 0.01 | [15] -0.082

ITIH4 (UniProt Q14624)
inactive: erlotinib -0.026 | [1] -0.072 | [2] 0.029 | [3] 0.091 | [4] 0.143 | [5] -0.039 | [6] 0.061 | [7] -0.06 | [8] -0.009 | [9] 0.079 | IRAK-1-4 Inhibitor I 0.043 | ibrutinib 0.147 | [10] 0.041 | ralimetinib -0.044 | [11] 0.17 | [12] 0.045 | [13] -0.113 | pinometostat -0.117 | [14] 0.251 | [15] -0.148

IRF2BPL (UniProt Q9H1B7)
UniProt Q9H1B7, sequence (Q9H1B7 whole entry, looked up): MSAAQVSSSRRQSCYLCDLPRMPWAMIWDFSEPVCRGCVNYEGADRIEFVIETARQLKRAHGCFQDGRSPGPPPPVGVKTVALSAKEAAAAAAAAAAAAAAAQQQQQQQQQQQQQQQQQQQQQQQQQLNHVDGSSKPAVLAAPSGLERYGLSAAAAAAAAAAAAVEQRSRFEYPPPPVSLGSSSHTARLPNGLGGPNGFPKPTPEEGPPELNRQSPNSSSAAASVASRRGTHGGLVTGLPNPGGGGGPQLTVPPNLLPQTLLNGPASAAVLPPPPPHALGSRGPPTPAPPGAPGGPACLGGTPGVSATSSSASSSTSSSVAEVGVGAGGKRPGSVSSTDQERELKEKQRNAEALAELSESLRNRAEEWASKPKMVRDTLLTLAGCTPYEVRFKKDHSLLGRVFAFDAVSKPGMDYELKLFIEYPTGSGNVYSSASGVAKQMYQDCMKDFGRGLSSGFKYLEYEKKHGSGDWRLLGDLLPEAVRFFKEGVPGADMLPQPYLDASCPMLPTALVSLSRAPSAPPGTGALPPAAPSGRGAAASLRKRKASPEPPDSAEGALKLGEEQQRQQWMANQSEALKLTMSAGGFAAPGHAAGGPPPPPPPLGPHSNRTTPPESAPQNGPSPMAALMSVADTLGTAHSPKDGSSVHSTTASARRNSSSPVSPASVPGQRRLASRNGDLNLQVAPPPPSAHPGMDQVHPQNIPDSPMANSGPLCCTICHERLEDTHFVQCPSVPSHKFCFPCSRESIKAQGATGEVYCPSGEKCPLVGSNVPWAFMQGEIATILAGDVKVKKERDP
inactive: erlotinib -0.021 | [1] 0.023 | [2] 0.068 | [3] 0.04 | [4] -0.03 | [5] 0.064 | [6] 0.089 | [7] 0.025 | [8] -0.041 | [9] -0.022 | IRAK-1-4 Inhibitor I 0.031 | ibrutinib 0.038 | [10] 0.008 | ralimetinib 0.013 | [11] -0.18 | [12] 0.076 | [13] 0.063 | pinometostat -0.206 | [14] 0.044 | [15] 0.093

MFGE8 (UniProt Q08431)
inactive: erlotinib -0.135 | [1] -0.032 | [2] -0.149 | [3] 0.045 | [4] -0.059 | [5] -0.024 | [6] 0.024 | [7] 0.095 | [8] -0.041 | [9] -0.066 | IRAK-1-4 Inhibitor I -0.058 | ibrutinib 0.016 | [10] 0.269 | ralimetinib 0.152 | [11] 0.105 | [12] 0 | [13] 0.191 | pinometostat 0.12 | [14] -0.008 | [15] -0.038

LARP1 (UniProt Q6PKG0)
active: [15] -0.303
inactive: erlotinib -0.051 | [1] 0.002 | [2] -0.11 | [3] 0.085 | [4] -0.025 | [5] -0.001 | [6] -0.081 | [7] -0.067 | [8] 0.046 | [9] -0.172 | IRAK-1-4 Inhibitor I -0.131 | ibrutinib 0.009 | [10] -0.059 | ralimetinib 0.031 | [11] 0 | [12] -0.088 | [13] 0.036 | pinometostat 0.109 | [14] 0.021

MED16 (UniProt Q9Y2X0)
UniProt Q9Y2X0, sequence (Q9Y2X0 whole entry, looked up): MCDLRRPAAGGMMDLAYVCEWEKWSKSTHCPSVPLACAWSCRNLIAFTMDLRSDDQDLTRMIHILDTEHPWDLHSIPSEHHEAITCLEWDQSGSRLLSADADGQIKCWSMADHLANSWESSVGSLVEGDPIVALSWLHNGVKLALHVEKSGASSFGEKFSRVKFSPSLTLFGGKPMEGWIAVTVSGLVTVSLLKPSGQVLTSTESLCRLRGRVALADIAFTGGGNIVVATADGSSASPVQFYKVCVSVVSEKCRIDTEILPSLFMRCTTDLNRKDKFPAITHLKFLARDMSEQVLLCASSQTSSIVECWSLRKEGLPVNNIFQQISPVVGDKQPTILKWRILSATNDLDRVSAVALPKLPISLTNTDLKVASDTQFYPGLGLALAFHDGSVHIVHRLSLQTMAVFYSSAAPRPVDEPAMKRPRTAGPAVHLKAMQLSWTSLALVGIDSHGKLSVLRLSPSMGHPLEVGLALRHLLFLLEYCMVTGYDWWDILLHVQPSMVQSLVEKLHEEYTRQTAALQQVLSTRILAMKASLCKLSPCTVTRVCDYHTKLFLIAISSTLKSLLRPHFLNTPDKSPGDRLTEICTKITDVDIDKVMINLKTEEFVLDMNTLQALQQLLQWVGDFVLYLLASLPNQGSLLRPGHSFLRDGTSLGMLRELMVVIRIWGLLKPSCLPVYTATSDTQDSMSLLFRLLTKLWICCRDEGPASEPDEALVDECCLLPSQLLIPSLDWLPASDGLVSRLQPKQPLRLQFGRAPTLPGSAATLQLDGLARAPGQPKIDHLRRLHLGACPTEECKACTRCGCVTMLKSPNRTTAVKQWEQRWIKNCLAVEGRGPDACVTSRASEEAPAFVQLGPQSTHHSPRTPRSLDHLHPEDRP
active: [10] -0.358
inactive: erlotinib -0.019 | [1] -0.085 | [2] 0.065 | [3] -0.038 | [4] 0.038 | [5] 0.051 | [6] -0.067 | [7] -0.155 | [8] 0.034 | [9] -0.046 | IRAK-1-4 Inhibitor I 0 | ibrutinib 0.003 | ralimetinib 0.033 | [11] -0.029 | [12] -0.008 | [13] 0.064 | pinometostat 0.112 | [14] -0.019 | [15] 0.17

MFF (UniProt Q9GZY8)
UniProt Q9GZY8, sequence (Q9GZY8 whole entry, looked up): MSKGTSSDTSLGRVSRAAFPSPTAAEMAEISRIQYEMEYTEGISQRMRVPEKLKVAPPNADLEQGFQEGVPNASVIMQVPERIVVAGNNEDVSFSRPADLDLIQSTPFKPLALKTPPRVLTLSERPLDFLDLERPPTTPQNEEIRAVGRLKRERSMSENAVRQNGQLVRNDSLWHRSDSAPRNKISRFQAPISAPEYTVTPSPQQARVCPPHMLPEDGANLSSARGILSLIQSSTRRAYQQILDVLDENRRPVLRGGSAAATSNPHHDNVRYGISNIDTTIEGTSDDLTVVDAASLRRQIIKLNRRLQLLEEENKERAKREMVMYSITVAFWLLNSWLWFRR
inactive: erlotinib 0.02 | [1] -0.022 | [2] 0.011 | [3] -0.024 | [4] 0.107 | [5] 0.057 | [6] -0.008 | [7] -0.062 | [8] 0.007 | [9] 0.032 | IRAK-1-4 Inhibitor I 0.038 | ibrutinib 0.025 | [10] -0.228 | ralimetinib 0.018 | [11] 0.002 | [12] -0.074 | [13] 0.048 | pinometostat -0.012 | [14] 0.124 | [15] -0.042

KDM5D isoform 3 (UniProt Q9BY66)
UniProt Q9BY66, sequence (Q9BY66 whole entry, looked up): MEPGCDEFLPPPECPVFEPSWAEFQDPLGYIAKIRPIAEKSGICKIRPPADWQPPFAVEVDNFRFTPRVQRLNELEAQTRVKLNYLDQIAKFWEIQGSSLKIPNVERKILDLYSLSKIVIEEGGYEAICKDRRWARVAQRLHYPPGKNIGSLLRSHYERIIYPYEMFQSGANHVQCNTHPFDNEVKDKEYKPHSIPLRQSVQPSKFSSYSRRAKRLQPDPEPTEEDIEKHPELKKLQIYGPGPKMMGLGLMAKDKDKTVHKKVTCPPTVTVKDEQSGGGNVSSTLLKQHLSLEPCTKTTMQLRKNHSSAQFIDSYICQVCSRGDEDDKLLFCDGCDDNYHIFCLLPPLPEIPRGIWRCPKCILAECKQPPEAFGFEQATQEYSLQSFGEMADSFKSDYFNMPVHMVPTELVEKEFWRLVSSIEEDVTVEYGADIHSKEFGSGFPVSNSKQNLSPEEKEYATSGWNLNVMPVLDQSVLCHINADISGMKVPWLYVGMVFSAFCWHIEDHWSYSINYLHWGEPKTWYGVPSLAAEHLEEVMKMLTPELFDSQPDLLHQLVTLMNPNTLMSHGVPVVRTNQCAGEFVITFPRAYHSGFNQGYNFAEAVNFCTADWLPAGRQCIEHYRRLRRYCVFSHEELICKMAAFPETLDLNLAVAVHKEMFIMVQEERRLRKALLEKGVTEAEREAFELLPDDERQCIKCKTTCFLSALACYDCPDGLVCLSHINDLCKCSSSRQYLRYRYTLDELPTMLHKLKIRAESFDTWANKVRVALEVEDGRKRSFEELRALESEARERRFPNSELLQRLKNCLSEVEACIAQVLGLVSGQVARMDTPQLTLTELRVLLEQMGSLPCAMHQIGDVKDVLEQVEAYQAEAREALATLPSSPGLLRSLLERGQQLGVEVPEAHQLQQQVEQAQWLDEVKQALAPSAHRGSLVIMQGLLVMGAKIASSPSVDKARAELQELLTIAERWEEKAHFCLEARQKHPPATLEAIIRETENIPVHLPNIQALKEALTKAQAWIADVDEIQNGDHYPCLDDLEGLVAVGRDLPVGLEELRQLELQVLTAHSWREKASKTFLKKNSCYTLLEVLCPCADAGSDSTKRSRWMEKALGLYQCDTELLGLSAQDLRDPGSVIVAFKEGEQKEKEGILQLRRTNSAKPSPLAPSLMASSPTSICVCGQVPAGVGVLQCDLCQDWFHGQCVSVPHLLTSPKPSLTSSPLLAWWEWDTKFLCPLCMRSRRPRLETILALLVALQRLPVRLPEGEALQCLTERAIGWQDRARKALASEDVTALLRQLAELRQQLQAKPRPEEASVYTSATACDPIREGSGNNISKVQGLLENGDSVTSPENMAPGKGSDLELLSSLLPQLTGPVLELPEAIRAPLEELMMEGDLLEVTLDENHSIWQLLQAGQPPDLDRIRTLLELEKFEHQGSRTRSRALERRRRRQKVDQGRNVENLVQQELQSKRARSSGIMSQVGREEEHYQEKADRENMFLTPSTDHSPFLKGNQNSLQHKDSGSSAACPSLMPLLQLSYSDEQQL
inactive: erlotinib -0.036 | [1] -0.142 | [2] 0.067 | [3] -0.147 | [4] 0.121 | [5] -0.034 | [6] -0.005 | [7] 0.026 | [8] 0.035 | [9] 0.022 | IRAK-1-4 Inhibitor I -0.042 | ibrutinib -0.222 | [10] -0.05 | ralimetinib -0.083 | [11] -0.155 | [12] 0.036 | [13] 0.114 | pinometostat -0.047 | [14] 0.043 | [15] -0.103

LBR (UniProt Q14739)
inactive: erlotinib 0.009 | [1] 0.122 | [2] 0.043 | [3] -0.016 | [4] 0.029 | [5] 0.034 | [6] 0.059 | [7] -0.002 | [8] 0.037 | [9] 0.21 | IRAK-1-4 Inhibitor I -0.044 | ibrutinib -0.092 | [10] 0.038 | ralimetinib -0.001 | [11] -0.211 | [12] -0.168 | [13] -0.083 | pinometostat 0.211 | [14] -0.036 | [15] 0.188
